# CBFb-RUNX1 inh = qHTS Assay for Compounds Blocking the Interaction Between CBF-beta and RUNX1 for the Treatment of Acute Myeloid Leukemia; Potency, µM (titrated, usually from 59.8 µM), for the others: at the highest dose activity, negative = inhibition, most hits filed as inhibitors; 230,000 tested, under 10 active; AID 1477, 2009; Runt-related transcription factor 1 (Homo sapiens) + Core-binding factor subunit beta …; AlphaScreen CBFb-His/RUNX1-biotin binding, biochemical; also: % of control where 0% means no effect
#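 Compounds were screened at multiple concentrations against a preformed CBF-beta(His)/RUNX1(biotin) complex (30 nM of each) for 15 min at room temperature, followed by 90 min with nickel and streptavidin beads and AlphaScreen reading.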
# L3MBTL1 block = qHTS Assay for the Inhibitors of L3MBTL1; Lethal(3)malignant brain tumor-like protein 1 (Homo sapiens), Q9Y468; AlphaScreen L3MBTL1–H3K9me1 peptide binding; Potency, µM (titrated, usually from 57.1 µM), for inactives: at the top dose activity, negative = inhibition, actives largely listed as inhibitors; 230,000 tested, 0.66% active; AID 485360, 2010; also: potency is read from the fitted curve at half-maximal effect; % is scaled to controls: 0 for no effect and ±100 for the full control effect; nearly all actives have a fitted effect of over 60% in size
#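 AlphaScreen assay: L3MBTL1 (50 nM final) was preincubated 30 min at room temperature with biotinylated H3(1-15)K9me1 peptide (75 nM final), then 30 min with library compounds; streptavidin donor and nickel chelate acceptor beads (10 ug/mL final) added, 30 min dark.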
# MBNL1-CUG inh = qHTS Assay for Inhibitors of MBNL1-poly(CUG) RNA binding. TR-FRET MBNL1-His/biotin-(CUG)12 binding, 665/545 ratio. Potency, µM (doses to about 57.5 µM), for the others: at the top dose activity change, negative = inhibition, actives largely listed as inhibitors. 280,000 tested, 0.036% active. AID 2675, 2010; active = well fitted inhibition curve with a large enough effect in the signal ratio, with a control signal flat, not every such curve was filed as active; inconclusive = small, poorly fitted or top-dose-only effect, or effect the other way, or a change in a side signal; inactive = no such curve, though single readings can be large or run the other way; the % refers to the signal ratio; also: potency is read from the fitted curve at half-maximal effect; % is scaled to controls: 0 for no effect and ±100 for the full control effect
# Target sequence (Q9NR56 whole entry, looked up): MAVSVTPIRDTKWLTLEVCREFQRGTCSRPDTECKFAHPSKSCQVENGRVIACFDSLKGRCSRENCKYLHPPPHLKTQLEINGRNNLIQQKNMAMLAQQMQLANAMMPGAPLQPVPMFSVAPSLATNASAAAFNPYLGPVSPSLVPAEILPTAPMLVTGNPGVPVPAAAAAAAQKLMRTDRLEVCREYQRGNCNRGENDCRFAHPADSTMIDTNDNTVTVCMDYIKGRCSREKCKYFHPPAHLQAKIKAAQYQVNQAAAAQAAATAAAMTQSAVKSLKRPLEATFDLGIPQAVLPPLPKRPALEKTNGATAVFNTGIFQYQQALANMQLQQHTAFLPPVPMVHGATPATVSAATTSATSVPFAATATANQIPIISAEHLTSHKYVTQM
#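 Compounds (final 92 nM to 58 uM) are added to His-tagged MBNL1 and biotin-(CUG)12, then terbium anti-His antibody and streptavidin-XL665 (5 nM final). After 60 min at room temperature, the 665/545 nm ratio is read.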
# Six1-Eya2 inh = qHTS Assay for Inhibitors of the Six1/Eya2 Interaction. 360,000 tested, 0.56% active. Homeobox protein SIX1 (Homo sapiens) + Protein phosphatase EYA2 (Homo sapiens), …. activity change, % (no concentration beside the values). AID 651725, 2012. AlphaScreen GST-Six1/His-Eya2 binding, biochemical; active compounds read low; in the data active = activity change below about -65%; inconclusive = mostly about -30% to -63%; also: % is scaled to controls: 0 for no effect and ±100 for the full control effect
#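 Homogeneous AlphaScreen proximity assay pairing GST-Six1 with His-tagged Eya2 (added as 5X mix: 250 nM and 500 nM) in 50 mM Tris pH 8.0, 300 mM NaCl, 1 mM TCEP. Glutathione donor and nickel acceptor beads; 1 h, 37 °C, dark.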
# CtBP-E1A blk = qHTS Assay for Inhibitors of the CtBP/E1A Interaction; CtBP / adenovirus E1A interaction (AlphaScreen); AlphaScreen GST-E1A/His-CtBP binding, 1536-well; active compounds read low; 340,000 tested, 0.49% active; AID 651724, 2012; activity change, % (no concentration beside the values); in the data active = activity change below about -65%; inconclusive = mostly about -30% to -63%; also: % is scaled to controls: 0 for no effect and ±100 for the full control effect
#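 GST-E1A and His-tagged CtBP (125 nM each as 5X stock) were preincubated with pin-transferred compound for 2 h at 37 °C in the dark, then glutathione donor and nickel acceptor beads were added for 1 h before AlphaScreen reading.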
# Eya2 phos inh = qHTS Assay for Inhibitors of the Phosphatase Activity of Eya2. Protein phosphatase EYA2 (Homo sapiens), O00167. recombinant Eya2, OMFP fluorescence dephosphorylation (OMFP is methylfluorescein phosphate). Potency, µM (doses to about 76.9 µM), without a hit: at the top dose activity, negative = inhibition, actives largely listed as inhibitors. 330,000 tested, 0.006% active. AID 488837, 2010; also: potency is read from the fitted curve at half-maximal effect; % is scaled to controls: 0 for no effect and ±100 for the full control effect
#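 Eya2 (0.2 uM) preincubated 10 min at ambient with compound, then OMFP substrate added at 50 uM; 10 min reaction in 50 mM HEPES pH 7.5, 50 mM NaCl, 5 uM MgCl2, 0.05% BSA, 1 mM DTT. Fluorescence read at Ex 485/Em 525 nm.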
# MBNL1 TRFRET = qHTS Assay for Inhibitors of MBNL1-poly(CUG) RNA binding: Initial hit validation from the primary screen. shares compounds with MBNL1-CUG inh. TR-FRET MBNL1-His / biotin-(CUG)12 binding, 60 min. Potency, µM (titrated, usually from 57.6 µM), inactives show at the top dose activity change, negative = inhibition, usual class: inhibitors. 140 tested, 50% active
# MBNL1 AlphaScrn = qHTS Assay for Inhibitors of MBNL1-poly(CUG) RNA binding: Initial hit validation in AlphaScreen assay for MBNL1-(CUG)12 binding | shares compounds with MBNL1-CUG inh | AlphaScreen MBNL1-His / biotin-(CUG)12 binding | Potency, µM (series often up to 57.7 µM), for the others: at the highest dose activity, negative = inhibition, actives largely listed as inhibitors | 140 tested, 30% active
# Menin-MLL HTRF = qHTS Assay for Inhibitors of MBNL1-poly(CUG) RNA binding: Counterscreen HTRF assay; 120 tested, 20% active; His-Menin/biotin-MLL peptide TR-FRET counterscreen; shares compounds with MBNL1-CUG inh; Potency, µM (top dose mostly 57.6 µM), without a hit: top-dose activity, negative = inhibition, hits mostly inhibitors
# * hit, by the source's call; u = inconclusive; x = no result shown; [ ] = remark or other dose. This is a sample that favours compounds with a hit; in the whole collection about 0.89% have one here. Unless noted, calls follow the shape of the dose curve; as a rule, active = well fitted curve in the direction sought with a large enough effect; inconclusive = small, poorly fitted or top-dose-only effect, or another doubt; inactive = no such curve, though single readings can be large; an effect the other way counts as inactive or inconclusive.
SMILES,CBFb-RUNX1 inh,L3MBTL1 block,MBNL1-CUG inh,Six1-Eya2 inh,CtBP-E1A blk,Eya2 phos inh,MBNL1 TRFRET,MBNL1 AlphaScrn,Menin-MLL HTRF
CC(C)N1CCC2(CC1)C(C#N)=C(N)NC(S)=C2C#N,-8%,-14%,u,x,x,-4%,21µM*,-12%,18µM*
CCC(CC)NC(=O)Nc1ccc(F)c(Cl)c1,9%,56%,40µM*,0,-5,-9%,u,4%,-23%
COC(=O)Nc1csc2c1NC(=O)CCCC2,-4%,-1%,x,-1,0,1%,26µM*,10µM*,-13%
COc1ccc(/C=C/C(=O)Nc2ccc3nc4n(c(=O)c3c2)CCCC4)cc1,-2%,x,14%,-12,-4,9%,x,x,x
COc1ccc(Cc2n[nH]c(=S)n2NC(=O)Nc2ccc(Cl)c(Cl)c2)cc1,-3%,x,14µM*,3,x,-10%,10µM*,-28%,41µM*
COc1ccc(N2C(=NC(=O)C3CCCO3)SC3CS(=O)(=O)CC32)cc1 (stereo not drawn),x,x,-2%,1,14,2%,x,x,x
CNC[C@H](O)c1ccc(O)c(O)c1,u,u,22µM*,-7,-2,9%,-14%,-2%,4%
OC(CON=C1c2ccccc2-c2ccccc21)CN1CCNCC1 (stereo not drawn),4%,x,u,-4,0,-17%,x,x,x
COc1cc(C(=O)N/N=C/c2ccc(OC)c(CN3CCN(c4ccc(F)cc4)CC3)c2)ccc1O,0%,x,32µM*,u,x,-1%,u,-29%,-18%
Cc1ccc(C(=O)NCCN2C3=NC[C@H](C(C)C)N3C[C@H]2Cc2ccc(O)cc2)cc1Br,6%,-10%,40µM*,-14,-19,8%,41µM*,u,-26%
O=C1NC(=O)C2C1C(c1ccccc1)N1C3C(=O)NC(=O)C3C(c3ccccc3)N21 (stereo not drawn),-10%,x,32µM*,3,10,-14%,u,u,1%
CCCCn1nnnc1NCc1ccc(C)s1,3%,21%[11.4 µM],u,4,6,5%,x,x,x
CN(C)c1ccc(/C=N/OC(=O)Nc2ccccc2Cl)cc1,-3%,x,-6%,4,-2,8%,x,x,x
Cc1cc(Cl)c2oc(C(=O)N(C)CCc3cnn(C)c3)c(C)c2c1,x,x,6%,0,3,-10%,x,x,x
Cc1cccc(CSc2nn3c(=O)c(C)nnc3s2)c1,-3%,6%,7%,0,-1,-2%,x,x,x

# Compound activity: PubChem, National Center for Advancing Translational Sciences (NCATS)
